IP6K1 inh: Primary qHTS assay for small molecule inhibitors of Inositol hexaphosphate kinase 1 (IP6K1) | Inositol hexakisphosphate kinase 1 (Homo sapiens), Q92551 | activity change, % (series mostly up to about 58 µM) | IP6K1 kinase, ADP-Glo luminescence, 2 h; active compounds read low | actives 0.81% (n = 140,000) | AID 1645851, 2021; in the data active means activity change below about -25%
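ADP-Glo luminescence measures ADP made by human IP6K1 during a 2 h RT reaction with ATP/IP6 (mix at 1.3 mM/130 uM); top library doses 57.5 and 19.1 uM final.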
SNCA viab count: GF-AFC viability counterscreen for inhibitors of alpha-synuclein gene (SNCA) expression; HEK-293-SNCA-luc viability, GF-AFC fluorescence, 24 h; Potency, µM (highest dose often 57.1 µM), for the others: at the top dose activity change, negative = cytotoxicity, hits mostly cytotoxic; actives 0.12% (n = 150,000); AID 1671193, 2021;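 further: potency means the concentration at half of the fitted maximal effect; 0% = DMSO-treated cells and -100% = medium-only wells without cells; nearly all actives have a fitted effect of over 30% in size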
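HEK-293-SNCA-luc cells (1500/well) plated 24 h, then exposed 24 h to a dilution series; GF-AFC added 30 min at 37C, fluorescence 405/540 nm; normalised to medium-only and DMSO wells, Hill fit.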
GPT2 inh: Primary qHTS assay for inhibitors of Glutamate pyruvate transaminase 2 (GPT2) | Recombinant GPT2, coupled pyruvate oxidase/HRP Amplex Red fluorescence | actives 0.25% (n = 100,000) | Potency, µM (top dose mostly 57.7 µM), inactives show top-dose activity change, negative = inhibition, most hits filed as inhibitors | Alanine aminotransferase 2 (Homo sapiens), Q8TD30; further: potency means the concentration at half of the fitted maximal effect; nearly all actives have a fitted effect of over 60% in size
Target sequence (Q8TD30 whole entry, looked up): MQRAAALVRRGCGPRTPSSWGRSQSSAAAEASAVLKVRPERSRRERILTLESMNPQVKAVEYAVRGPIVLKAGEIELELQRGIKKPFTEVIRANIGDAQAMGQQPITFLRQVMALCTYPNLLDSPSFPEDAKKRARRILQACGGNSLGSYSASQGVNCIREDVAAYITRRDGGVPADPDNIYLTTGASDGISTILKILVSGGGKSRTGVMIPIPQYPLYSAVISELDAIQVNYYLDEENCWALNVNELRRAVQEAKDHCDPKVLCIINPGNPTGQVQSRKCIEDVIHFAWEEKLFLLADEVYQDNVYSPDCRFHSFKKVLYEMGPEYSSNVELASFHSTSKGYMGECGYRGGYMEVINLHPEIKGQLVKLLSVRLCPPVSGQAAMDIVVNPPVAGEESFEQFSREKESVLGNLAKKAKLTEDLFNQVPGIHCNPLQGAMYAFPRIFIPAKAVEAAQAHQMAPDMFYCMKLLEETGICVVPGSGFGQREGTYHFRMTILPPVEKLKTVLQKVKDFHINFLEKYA
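Recombinant GPT2 (10ng/uL) with 250uM a-KG and 2mM L-alanine, 30 min at room temperature, in HEPES pH 7.5 buffer. Pyruvate detected by pyruvate oxidase/HRP/Amplex Red fluorescence after 30 min in the dark; AOA (50uM) as positive control.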
SNCA expr inh: Primary qHTS assay for inhibitors of alpha-synuclein gene (SNCA) expression. HEK-293 SNCA-luciferase knock-in, luminescence, 24 h. Potency, µM (highest dose often 57.2 µM), for inactives: at the highest dose activity change, negative = inhibition, hits mostly inhibitors. actives 0.17% (n = 140,000);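 further: potency means the concentration at half of the fitted maximal effect; plate controls were DMSO cells for no effect and cell-free wells for full effect; nearly all actives have a fitted effect of over 45% in size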
The depositor's hits bear a star; ! = not active in a repeat; [ ] = another dose, or the depositor's remark. Most compounds without a hit are left out; they make up all but 1.1% or so of the library. Unless noted, the call rests on the fitted dose curve; in most records, active means well fitted curve in the direction sought with a large enough effect; inconclusive means small, poorly fitted or top-dose-only effect, or another doubt; inactive means no such curve, though single readings can be large; an effect the other way counts as inactive or inconclusive. Unless noted, on the % scale 0 is the no-effect control and ±100 the full control effect.

Screening Cc1cnc(C(=O)N2CCC(N3CC(OCC4CC4)C34CCOCC4)CC2)cn1 (stereo unspecified) returned IP6K1 inh -5.7, SNCA viab count 5.4%, GPT2 inh -7.1% and SNCA expr inh -2.1%.
`O=C(NCCN1C(=O)C2(CCCCC2)C1c1ccccc1)C1CC=CC1` (stereo unspecified) gave IP6K1 inh 2.4, SNCA viab count 6.8%, GPT2 inh inactive and SNCA expr inh -9.1%.
Screening C1=C/COCc2cc(ccc2OCCN2CCCC2)Nc2nccc(n2)-c2cccc(c2)COC/1 returned IP6K1 inh -13.9, SNCA viab count 9.47µM* and GPT2 inh inconclusive.
CSc1ccc(-c2cccc(C(=O)NCC(=O)NCc3ccc(F)cc3)c2)cc1 was read as IP6K1 inh 3.9, SNCA viab count -3.4%, GPT2 inh inactive and SNCA expr inh -23.8%.
`NC(=O)c1ccc(-c2ncc3cnc(-c4cccc(F)c4)cn23)cc1` gave IP6K1 inh -11.9, SNCA viab count 2.0%[87.6 µM], GPT2 inh 1.8%[88.5 µM] and SNCA expr inh -6.9%[87.6 µM].
For CN1Cc2sccc2C(c2ccc(O)c(O)c2)C1 (stereo unspecified) the results were SNCA viab count -18.2%, GPT2 inh 3.98µM* and SNCA expr inh 14.5%.
For CCOC(=O)CN([C@@H]1C[C@@H]2CO[C@H](C(C)C)C[C@@H]2C1)[S+](=O)([O-])c1cccs1 the results were IP6K1 inh -4.1.
For C#CC1(O)CC[C@H]2[C@@H]3CCC4=CCCC[C@@H]4[C@H]3CC[C@@]21C (stereo partly specified) the results were IP6K1 inh 6.8, SNCA viab count -1.3%[23.9 µM], GPT2 inh inactive and SNCA expr inh -53.3%[25.6 µM].
COc1cc2nc(N3CCC(N4CCCCC4)CC3)nc(NC3CCCCCC3)c2cc1OC was read as IP6K1 inh 14.0, SNCA viab count 23.8µM* and GPT2 inh 0.4%.
O=C(Cn1c(=O)n(-c2ccc(Cl)cc2)c(=O)c2c3c(sc21)CCC3)c1ccc(F)cc1 was read as IP6K1 inh 1.5, SNCA viab count 4.0% and SNCA expr inh 20µM*.
For O=S(=O)(c1ccc(-c2cnc(C3CC3)o2)cc1)N1CCN(c2cccc(Cl)c2)CC1 the results were IP6K1 inh -6.3, SNCA viab count 11.5% and SNCA expr inh -4.7%.
`O=C(CCC1CCN(c2cc(NC3CC3)ncn2)CC1)NCc1ccc(F)cc1F` gave IP6K1 inh 19.2, SNCA viab count -5.6%, GPT2 inh inactive and SNCA expr inh 3.55µM*.
CCOC(=O)[C@@H]1CN(C(=O)C2CCCC2)[C@H]2c3cccc(C)c3O[C@@H]12 was read as IP6K1 inh 24.7.
COCCn1c(=O)c(C(=O)NCc2cccc(OC)c2)nc2cccnc21 was read as IP6K1 inh 25.4, SNCA viab count 7.4%, GPT2 inh -23.2% and SNCA expr inh -4.1%.
O=C(Cc1c[nH]c2ncc(-c3ccccc3Oc3ccccc3)cc12)N1CCOCC1 was read as IP6K1 inh -19.1, SNCA viab count -16.8%[87.6 µM], GPT2 inh inconclusive and SNCA expr inh inconclusive.
`Cc1nn2c(c1-c1ccccc1C(N)=O)N(CCCc1ccccc1)CCC2` gave IP6K1 inh 12.0, SNCA viab count inconclusive, GPT2 inh inactive and SNCA expr inh 1.41µM*.
O=C(CNC(=O)c1cccc(-c2ccsc2)c1)NCc1ccccc1Cl was read as IP6K1 inh 8.4, SNCA viab count -4.9%, GPT2 inh -39.1% and SNCA expr inh inconclusive.
`COc1ccc(F)c(F)c1C(=O)c1cnc(NC2CCN(S(C)(=O)=O)CC2)nc1N` gave IP6K1 inh -4.2, SNCA viab count inconclusive, GPT2 inh 2.3% and SNCA expr inh 13.6µM*.
For CCC(Sc1nc2nccnc2c(=O)n1Cc1ccccc1Cl)C(=O)NC1CCCCC1 (stereo unspecified) the results were IP6K1 inh 28.9, SNCA viab count inconclusive and SNCA expr inh 3.55µM*.
Screening Cc1nn2c(c1-c1ccccc1[S+](C)(=O)[O-])N(Cc1ccc(C(=O)O)s1)CCC2 returned IP6K1 inh 27.6, SNCA viab count inconclusive, GPT2 inh -10.0%[88.5 µM] and SNCA expr inh 3.98µM*.
CN1C[C@@H](NC(=O)Nc2ccccc2)C[C@H]1c1nc(-c2ccc(F)cc2)no1 was read as IP6K1 inh -10.3, SNCA viab count -13.9%[87.6 µM], GPT2 inh -3.4%[88.5 µM] and SNCA expr inh -26.3%[87.6 µM].
For COc1ccc(CNC(=O)c2nc(S(=O)(=O)Cc3ccccc3)ncc2Cl)cc1 the results were IP6K1 inh -7.5, SNCA viab count 25.1µM* and SNCA expr inh inconclusive.
Screening C[C@H](C(=O)N1CCOCC1)C1CC[C@@]2(C)Cc3sc(-c4ccccc4)nc3[C@@H](C)[C@@H]2[C@H]1O (stereo partly specified) returned IP6K1 inh 0.3, SNCA viab count -7.3%, GPT2 inh 2.5% and SNCA expr inh 3.16µM*.
C=C(C=O)[C@]1(O)C[C@@]2(C)C(=CC1=O)C=C[C@H](OC(=O)/C=C/C=C/[C@H](C)CC)[C@@H]2C was read as IP6K1 inh -16.0, SNCA viab count 8.22µM* and GPT2 inh -4.5%[27.3 µM].
Screening COc1ccc(NC(=O)c2cc(-c3ccc[nH]3)n[nH]2)cc1 returned IP6K1 inh 6.4, SNCA viab count -6.7%, GPT2 inh 4.2% and SNCA expr inh 20.3%.
For Fc1ccc(CN2CC[C@H](c3nc4ccc(C(F)(F)F)cc4[nH]3)C2)cc1F the results were IP6K1 inh 10.2, SNCA viab count 31.6µM*, GPT2 inh inconclusive and SNCA expr inh 7.94µM*.
For O=C(c1cc2ccc3cccnc3c2[nH]1)N1CCCCC1 the results were IP6K1 inh -17.0, SNCA viab count -2.3% and SNCA expr inh inconclusive.
For CCn1c(=N)n(CCOc2ccc(Br)cc2)c2ccccc21 the results were IP6K1 inh 24.8, SNCA viab count inconclusive and SNCA expr inh 25.1µM*.
Screening Cc1ccc(C)c(-n2nc(-c3c(C)nc4scc(CC(=O)NCc5ccco5)n4c3=O)cc2C)c1 returned IP6K1 inh -4.0, SNCA viab count 8.91µM*, GPT2 inh inactive and SNCA expr inh inconclusive.
For O=C(NCc1ccccc1)c1nc(S(=O)(=O)Cc2ccccc2)ncc1Cl the results were IP6K1 inh -4.8, SNCA viab count inconclusive and SNCA expr inh inconclusive.
Screening Nc1nc2c(ncn2COC(CO)CO)c(=O)[nH]1 returned IP6K1 inh 12.0, SNCA viab count -17.5%, GPT2 inh -21.5% and SNCA expr inh 0.0857µM*!.
For O=C(NCc1cccc(Cl)c1)c1nc2cccnc2n(Cc2ccccc2)c1=O the results were IP6K1 inh 19.5, SNCA viab count 0.0%, GPT2 inh inactive and SNCA expr inh -22.4%.
For CCOc1ccccc1C(=O)Nc1ccc(S(=O)(=O)Nc2ncccn2)cc1 the results were IP6K1 inh 3.8, SNCA viab count 9.3% and SNCA expr inh 14.6%.
For O=c1cc(-c2ccc(O)c(O)c2)oc2cc(O)cc(O)c12 the results were SNCA viab count -17.7%, GPT2 inh inactive and SNCA expr inh 8.7%.

Compound activity as filed in PubChem.
